Rows were chosen to be rich in hits. Some 7.5% of all compounds tested hit in one or more screens of this group.
SMN2 splice up: SMN2 splice variant enhancement. HEK293 SMN2-luciferase splicing reporter, luminescence, 30-36 h. 2.8% of 210,000 active. Potency, µM (titrated, usually from 46.1 µM), without a hit: at the highest dose activity change, positive = activation, hits mostly activators; note: % of control where 0% means no effect; nearly all actives have a fitted effect of over 55% in size
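HEK293 cells carry an SMN2 […]–luciferase reporter in which exon 7 inclusion puts luciferase in frame. Cells were plated 10-12 h before compound addition, then incubated 30-36 h at 37C. ONE-Glo luminescence was read; sodium butyrate at 4.5 mM final served as control.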
ELG1 genotoxic: inducers of genotoxicity in HEK293T ELG1-luciferase cells | HEK293T ELG1-luciferase reporter, luminescence, 16 h | Potency, µM (series often up to 46 µM), inactives show at the top dose activity change, positive = activation, actives largely listed as activators | 1.3% of 330,000 active; note: % of control where 0% means no effect; nearly all actives have a fitted effect of over 60% in size
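After overnight (16 hr) compound treatment at 37 °C, ELG1-luciferase HEK293T cells were lysed with ONE-Glo; luminescence quantified 30 min later at room temperature.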
FLuc modulator: firefly luciferase modulation, counter-screen for miR-21 project. P08659. purified FLuc, Km substrates, luminescence inhibition. Potency, µM (doses to about 57.5 µM), without a hit: top-dose activity change, negative = inhibition, most hits filed as inhibitors. 6.9% of 360,000 active. AID 588342;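 note: plate controls were vehicle for no effect and reference inhibitor for full effect; nearly all actives have a fitted effect of over 55% in size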
Target sequence (P08659 whole entry, looked up): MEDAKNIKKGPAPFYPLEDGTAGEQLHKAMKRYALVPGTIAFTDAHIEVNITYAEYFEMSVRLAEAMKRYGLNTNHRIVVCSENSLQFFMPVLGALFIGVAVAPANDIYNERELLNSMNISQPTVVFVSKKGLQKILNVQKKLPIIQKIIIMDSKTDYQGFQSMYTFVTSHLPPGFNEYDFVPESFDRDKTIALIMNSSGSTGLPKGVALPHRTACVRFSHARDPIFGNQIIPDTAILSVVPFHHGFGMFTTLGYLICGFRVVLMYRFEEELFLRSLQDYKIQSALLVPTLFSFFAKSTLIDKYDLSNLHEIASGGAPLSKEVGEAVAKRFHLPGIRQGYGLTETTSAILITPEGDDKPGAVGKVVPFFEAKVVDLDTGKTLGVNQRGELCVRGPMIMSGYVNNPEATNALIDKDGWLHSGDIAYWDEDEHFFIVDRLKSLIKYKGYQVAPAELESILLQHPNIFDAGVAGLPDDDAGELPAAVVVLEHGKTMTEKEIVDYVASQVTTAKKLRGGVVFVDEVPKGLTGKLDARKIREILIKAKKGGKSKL
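Biochemical qHTS of compounds, final roughly 60 µM downward over six points, against 10 nM purified firefly luciferase using Km concentrations of substrates (10 uM D-luciferin, 10 uM ATP) in Tris acetate pH 7.5 buffer; luminescence output.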
Rab9 promoter act: activators of Rab9 promoter. Huh7 Rab9 promoter-luciferase reporter, luminescence, 24 h. 2.8% of 320,000 active. Potency, µM (doses to about 9.22 µM), for inactives: top-dose activation, negative = inhibition, most hits filed as activators. AID 485297; note: % of control where 0% means no effect; nearly all actives have a fitted effect of over 60% in size
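Cells were plated at 1500 per well in reduced-serum medium with 10% FBS and left 2 h. Compound in DMSO was then added for 24 h at 37 °C. Reporter signal was read by luminescence after 10 min with luciferase detection reagent.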
NPC1 prom act: NPC1 promoter activation; Huh7 NPC1 promoter luciferase reporter, 24 h; Potency, µM (series often up to 9.22 µM), for the others: top-dose activation, hits mostly activators; AID 485313; 2.4% of 320,000 active; note: % of control where 0% means no effect; nearly all actives have a fitted effect of over 60% in size
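Stable NPC1-promoter luciferase Huh7 line; cpd (DMSO) 24 h, 37 °C, 5% CO2; Amplite luciferase reagent 10 min RT; luminescence readout. qHTS format.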
* hit, by the source's call; u = inconclusive; x = no result shown; [ ] = another dose, or the depositor's remark. Calls come from the whole dose curve; as a rule, active = well fitted curve in the direction sought with a large enough effect; inconclusive = small, poorly fitted or top-dose-only effect, or another doubt; inactive = no such curve, though single readings can be large; an effect the other way counts as inactive or inconclusive. Potency is the fitted concentration of half-maximal effect.

SMILES	SMN2 splice up	ELG1 genotoxic	FLuc modulator	Rab9 promoter act	NPC1 prom act
COc1ccc(C(=O)NN/C(C)=C/C(=O)c2ccccc2)cc1	x	0%	-4%	1%	0%
CN(C)c1ccc(/C=C(\C#N)c2ccccc2)cc1	x	4.1µM*	1.3µM*	0.56µM*	29%
CCOC(=O)c1ccc(NC(=O)c2cc3ccccc3o2)cc1	-15%	15%	9.5µM*	u	u
CCCCOC(=O)N1CCOCCOCCOCCOCC1	x	-1%	-1%	9%	-3%
COc1ccc(-c2cn3nc(N4CCCC(C(=O)NCc5ccc(Cl)cc5)C4)sc3n2)cc1 (stereo not given)	x	x	12µM*	x	x
O=C(Nc1nc2ccccc2[nH]1)c1ccccc1O	x	u	2.7µM*	0.89µM*	1.8µM*
Cc1cccc(C)c1NC(=O)C(=O)NCC(c1ccc2c(c1)OCO2)N1CCN(C)CC1 (stereo not given)	x	x	0%	x	x
CC(=O)Oc1ccc2occ(C(=O)c3cccs3)c2c1	-1%	u	13µM*	u	u
Cc1ccc(-c2cc(C(=O)N3CCOCC3)c3cc(C)ccc3n2)cc1	x	1%	6.7µM*	5%	15%
Clc1ccc(C#Cc2cccnc2)cc1	x	13%	13µM*	24%	19%
Cc1cc(NC(=O)COC(=O)c2cccc(OCc3ccccc3)c2)no1	8%	4%	0%	20%	1%
Cc1ccc(C(=O)N2CCC(C)CC2)cc1NC(=O)c1nsc2ccccc12	x	x	-21%	x	x
Cc1ccc(C)c2nc3sc(C(=O)O)cc3cc12	-18%	3%	24µM*	-1%	-6%
COc1ccc(C(=O)n2nc(C)cc2Nc2ccccc2)cc1	0%	23µM*	11µM*	27%	15%
COc1ccc(-c2nc3ccccc3c(=O)n2N)cc1	7%	0%	2%	2%	0%
COc1ccc(N/C=C/C(=O)c2cc(OC)c(OC)c(OC)c2)cc1	x	u	6µM*	-8%	-8%
CCSc1nnc(NS(=O)(=O)c2ccc(OC)cc2)s1	2%	2%	u	1%	-3%
COc1ccc(-c2nc(C#N)c(NC(C)C)o2)cc1	5%	27%	13µM*	u	u
CC(C(=O)N1CCN(C(=O)c2ccco2)CC1)n1sc2ccccc2c1=O (stereo not given)	x	2%	5%	0%	0%
CCCOC1CCCN(C(=O)c2cc(COc3ccc(F)c(F)c3)on2)C1 (stereo not given)	x	u	21µM*	2.8µM*	2.8µM*
CCCN1CCN(C(=O)c2cc(COc3ccc(F)c(F)c3)on2)CC1	x	u	u	22%	21%
Cc1[nH]c2ccccc2c1-c1nc2ccccc2[nH]1	16%	u	27µM*	13%	24%
CC(/C=N/NC(=O)C(O)c1ccccc1)=C\c1ccccc1 (stereo not given)	22%	7%	13µM*	u	u
O=C1NC(=O)/C(=C/c2ccc3c(c2)OC(F)(F)O3)S1	x	x	x	u	8.2µM*
CC(=O)Nc1cccc(-c2csc(Nc3cc(C)ccn3)n2)c1	u	-14%	2.7µM*	1.3µM*	2.5µM*
SMILES	SMN2 splice up	ELG1 genotoxic	FLuc modulator	Rab9 promoter act	NPC1 prom act
CCN(Cc1ccccc1)C(=O)c1cc2ccc3cccnc3c2[nH]1	x	x	9.5µM*	x	x
CCS(=O)(=O)Nc1cccc(C2=NN(C(=O)c3ccco3)C(c3ccco3)C2)c1 (stereo not given)	x	-2%	-5%	-7%	-26%
CCOc1cc(C(=O)Nc2ccc3oc(-c4ccc(F)cc4Cl)nc3c2)cc(OCC)c1OCC	12%	x	u	x	x
O=C(NNc1nc2ccccc2s1)c1ccccc1F	0%	-2%	-1%	2%	7%
COC(=O)C1=C(C)N(c2ccccc2)C(=S)NC1c1ccccc1C(F)(F)F (stereo not given)	-16%	-4%	1%	-3%	-8%
O=C(COC(=O)C(O)c1ccccc1)c1ccc2c(c1)OCCO2 (stereo not given)	-8%	4%	1.5µM*	-1%	-5%
COc1cccc(-c2cc(=O)c3ccccc3o2)c1N	11µM*	x	x	2.1µM*	2.3µM*
Cc1ccc2sc(-c3ccc(NC(=O)/C=C\C(=O)O)cc3)nc2c1	7.1µM*	u	0.95µM*	2.8µM*	u
Cc1ccc(C)c(N2C(=N)S/C(=C\c3ccc(-c4ccccc4C(=O)O)o3)C2=O)c1	12%	2%	u	-2%	2%
Cc1ccn2cc(CNC(=O)c3cccs3)nc2c1	15%	9%	1%	0%	5%
CC(/C=N/NC(=O)c1ccc(Br)cc1)=C\c1ccccc1	12%	u	u	1%[1.84 µM]	20%
CCOC(=O)C1(Cc2ccccc2Cl)CCN(C(=O)CCn2ccnc2C)CC1	x	5%	19µM*	u	22%
O=C(NCCc1ccccc1)c1c[nH]c2ccc(S(=O)(=O)Nc3ccccc3F)cc2c1=O	-2%	x	-17%	x	x
O=C(c1ccc(Cl)cc1)N1CCN(c2ncccn2)CC1	x	-5%	-2%	1%	2%
CCOc1ccc(NC(=O)COc2ccc3c(c2)OCO3)cc1	x	15%	-18%	-3%	0%
COc1ccc(Cl)cc1C(=O)O/N=C(\N)c1ccccn1	x	u	u	13%	4µM*
Nc1ccc2oc(-c3cc(Br)ccc3Cl)nc2c1	12%	u	u	3%	-1%
Cc1ccc(NC(=O)c2cncc(Br)c2)nc1	x	u	u	u	3.2µM*
Cc1ccc(/C=C2\Sc3ccccc3C2=O)s1	u	u	0.43µM*	u	u
O=C(Nc1ccccc1C(F)(F)F)c1cc(-c2ccccc2O)on1	u	17%	-21%	4µM*	u
CSc1nc2cc3c(cc2n1C(=O)c1ccc(C)cc1)OCCO3	7%	8%	u	16%	3%
CCN(CC)C(=S)SCC(=O)c1ccc(Br)cc1	u	u	19µM*	u	u
Nc1nc(N)c(-c2cccc(C(F)(F)F)c2)c(Cc2cccc(C(F)(F)F)c2)n1	-2%[9.22 µM]	x	x	x	x
Cc1nc(Nc2ccc3c(c2)OCO3)c2oc3ccccc3c2n1	-14%	2%	30µM*	4%	16%
Cc1cccc(C)c1N1CCN(c2cc(Cl)nc(N)n2)CC1	x	2%	-3%	0%	0%
Cc1nc2nc(-c3ccccc3)[nH]n2c(=O)c1Cc1ccccc1	13µM*	9%	19µM*	21%	25%
c1ccc(Cc2cc(-c3ccccc3)on2)cc1	u	u	12µM*	u	28%
